This is an account of results in paper PMC5700166.

Common to all, as to assay: protein-binding microarray (PBM); PBM: ~300 nM protein, 6 mM HEPES pH 7.8, 80 mM KCl, 0.5 mM EDTA, 0.5 mM EGTA, 6% glycerol, 35 ng/ul poly-dIdC, 1% milk, 1 h, room temperature; Ap Aiptasia and Nv Nematostella (sea anemones) / Co Capsaspora / Aq Amphimedon (sponge) / Dm Drosophila / Hu human; RHD is the Rel homology domain; high values mean tight binding
Holding throughout (details): dsDNA, one strand shown

The target of test [1] is T1, GST-Ap-NF-kB RHD (Exaiptasia pallida (Aiptasia), UniProt A0A913YAJ5 2-422).
T1 sequence: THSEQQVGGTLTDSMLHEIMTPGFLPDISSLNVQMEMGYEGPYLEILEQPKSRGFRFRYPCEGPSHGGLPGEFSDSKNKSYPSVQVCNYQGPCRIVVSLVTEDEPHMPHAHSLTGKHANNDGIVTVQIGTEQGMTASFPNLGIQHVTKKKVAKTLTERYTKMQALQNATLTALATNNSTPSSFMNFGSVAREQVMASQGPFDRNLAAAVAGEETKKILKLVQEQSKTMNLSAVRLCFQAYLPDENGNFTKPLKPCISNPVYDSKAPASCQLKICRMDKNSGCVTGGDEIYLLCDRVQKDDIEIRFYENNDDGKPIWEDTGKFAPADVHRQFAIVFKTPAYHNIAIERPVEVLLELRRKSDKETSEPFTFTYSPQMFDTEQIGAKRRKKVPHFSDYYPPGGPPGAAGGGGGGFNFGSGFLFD

Test [2] addresses T2, GST-Nv-NF-kB (Cys allele) (Nematostella vectensis, UniProt E5G601 2-411).
T2 sequence: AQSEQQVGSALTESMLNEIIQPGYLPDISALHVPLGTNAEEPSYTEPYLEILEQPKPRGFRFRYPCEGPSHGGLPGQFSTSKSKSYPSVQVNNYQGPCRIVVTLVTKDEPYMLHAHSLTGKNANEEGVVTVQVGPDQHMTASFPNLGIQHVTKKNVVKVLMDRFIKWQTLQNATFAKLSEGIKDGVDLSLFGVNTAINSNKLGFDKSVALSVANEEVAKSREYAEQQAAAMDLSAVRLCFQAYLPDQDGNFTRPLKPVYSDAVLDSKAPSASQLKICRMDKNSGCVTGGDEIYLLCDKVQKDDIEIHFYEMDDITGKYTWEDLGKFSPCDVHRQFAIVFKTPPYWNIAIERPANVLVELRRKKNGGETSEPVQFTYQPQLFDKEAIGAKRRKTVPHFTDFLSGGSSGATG

In test [3] the target is T3, GST-Nv-NF-kB (Ser allele) (Nematostella vectensis, UniProt A7UNT2 2-411).
T3 sequence: T2 sequence with Q21R, C66S, S207N, E215Q, V217A, E225K, A268E, D399E

The target of test [4] is T4, GST-Co-NF-kB (Capsaspora owczarzaki, UniProt F1ARL5 200-546).
T4 sequence: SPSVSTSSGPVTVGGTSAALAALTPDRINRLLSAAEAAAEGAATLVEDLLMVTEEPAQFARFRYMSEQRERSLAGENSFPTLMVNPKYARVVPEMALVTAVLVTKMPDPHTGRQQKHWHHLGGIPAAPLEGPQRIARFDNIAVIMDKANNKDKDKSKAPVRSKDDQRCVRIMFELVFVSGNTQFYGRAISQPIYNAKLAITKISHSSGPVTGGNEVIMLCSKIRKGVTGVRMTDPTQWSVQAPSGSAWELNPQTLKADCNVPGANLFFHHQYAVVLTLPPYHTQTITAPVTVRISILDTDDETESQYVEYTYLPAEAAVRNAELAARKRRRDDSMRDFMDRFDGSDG

Test [5] addresses T5, GST-Dm-Relish (Drosophila melanogaster, UniProt Q94527 99-473).
T5 sequence: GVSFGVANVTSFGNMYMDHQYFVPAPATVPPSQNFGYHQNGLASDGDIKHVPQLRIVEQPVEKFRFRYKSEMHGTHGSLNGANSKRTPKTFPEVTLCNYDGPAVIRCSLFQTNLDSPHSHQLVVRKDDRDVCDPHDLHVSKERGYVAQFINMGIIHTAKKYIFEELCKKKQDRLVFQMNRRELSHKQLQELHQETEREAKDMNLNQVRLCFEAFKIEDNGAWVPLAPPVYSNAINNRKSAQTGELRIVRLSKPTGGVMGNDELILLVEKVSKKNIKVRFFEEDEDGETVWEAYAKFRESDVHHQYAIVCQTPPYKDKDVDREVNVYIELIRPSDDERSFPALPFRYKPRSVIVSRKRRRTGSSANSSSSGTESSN

Test [6] concerns the target T6, GST-Aq-NF-kB (Amphimedon queenslandica, UniProt A9Y5G7 2-389).
T6 sequence: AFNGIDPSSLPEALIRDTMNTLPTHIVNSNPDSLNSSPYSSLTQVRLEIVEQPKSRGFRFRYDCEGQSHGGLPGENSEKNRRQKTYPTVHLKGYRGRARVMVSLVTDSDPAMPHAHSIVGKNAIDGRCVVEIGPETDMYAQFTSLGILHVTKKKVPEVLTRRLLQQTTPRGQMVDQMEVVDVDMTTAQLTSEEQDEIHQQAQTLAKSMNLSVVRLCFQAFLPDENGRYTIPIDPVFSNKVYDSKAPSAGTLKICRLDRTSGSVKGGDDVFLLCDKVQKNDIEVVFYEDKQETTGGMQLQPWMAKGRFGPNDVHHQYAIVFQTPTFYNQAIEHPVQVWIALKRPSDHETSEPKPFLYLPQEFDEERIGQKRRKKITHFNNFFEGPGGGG

The target of test [7] is GST-Hu-p50 (Homo sapiens, UniProt P19838 7-356).
Sequence of GST-Hu-p50 (P19838 7-356): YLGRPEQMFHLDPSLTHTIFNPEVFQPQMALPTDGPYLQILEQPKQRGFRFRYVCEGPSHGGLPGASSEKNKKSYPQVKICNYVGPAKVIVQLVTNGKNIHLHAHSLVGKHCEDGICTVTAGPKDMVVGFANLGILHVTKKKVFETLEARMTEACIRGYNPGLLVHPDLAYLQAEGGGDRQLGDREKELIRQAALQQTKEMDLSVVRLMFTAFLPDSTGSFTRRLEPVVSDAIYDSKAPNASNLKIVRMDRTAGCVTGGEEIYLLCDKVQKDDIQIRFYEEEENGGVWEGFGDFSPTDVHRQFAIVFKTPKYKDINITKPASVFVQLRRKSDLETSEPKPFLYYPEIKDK

Numbering of substitutions follows the chain as printed.

On to “CCGATTAACATCAAGAACCCCCGTGATGTTAATCGGGTCTTGATTCGCTTGACGCTGCTG”, for which the binding signal in test [1] worked out at 6.68 z-score; in test [2], 4.55 z-score; in test [3] it was 5.31 z-score; in test [4], 3.25 z-score; in test [5], 8.39 z-score; in test [6], 5.21 z-score. For the same sequence, the binding signal in test [7] came out at 5.41 z-score.

For “CCGATTAACATCAGATAATCCCCTGATGTTAATCGGGTCTTGATTCGCTTGACGCTGCTG”, the binding signal worked out at 8.1 z-score in test [1]; 8.93 z-score in test [2]; 9.43 z-score in test [3]; 4.09 z-score in test [4]; 6.59 z-score in test [5]; 7.45 z-score in test [6]. This sequence gave a binding signal in test [7] of 6.48 z-score.

For “CCGATTAACATCAAGTAATCCCCTGATGTTAATCGGGTCTTGATTCGCTTGACGCTGCTG”, the binding signal in test [1] amounted to 7.36 z-score; in test [2], 7.72 z-score; in test [3], 7.94 z-score; in test [4], 3.88 z-score; in test [5], 7.56 z-score; in test [6], 6.04 z-score. For the same sequence, the binding signal in test [7] is 5.93 z-score.

Turning to “CCGATTAACATCAGGGGGGACTATGATGTTAATCGGGTCTTGATTCGCTTGACGCTGCTG”, the binding signal was determined as 5.46 z-score in test [1]; 5.17 z-score in test [2]; 4.88 z-score in test [3]; 5.47 z-score in test [4]; 4.09 z-score in test [5]; 4.64 z-score in test [6]. Further, in test [7], the binding signal is 3.99 z-score.

Consider “CCGATTAACATCAGGGGAAAAGATGATGTTAATCGGGTCTTGATTCGCTTGACGCTGCTG”, for which the binding signal in test [1] is 5.46 z-score; in test [2], 6.76 z-score; in test [3], 9.01 z-score; in test [4], 7.74 z-score; in test [5], 1.82 z-score; in test [6] it was 4.78 z-score. For the same sequence, the binding signal in test [7] was found to be 5.18 z-score.

In the case of “CCGATTAACATCAGGGGGTTTAATGATGTTAATCGGGTCTTGATTCGCTTGACGCTGCTG”, the binding signal came to 6.88 z-score in test [1]; 5.26 z-score in test [2]; 6.77 z-score in test [3]; 2.64 z-score in test [4]; 7.87 z-score in test [5]; 5.24 z-score in test [6]. The sequence further registered a binding signal in test [7] of 6.62 z-score.

Consider “CCGATTAACATCAGAAACCCCCCTGATGTTAATCGGGTCTTGATTCGCTTGACGCTGCTG”, for which the binding signal in test [1] came out at 9.47 z-score; in test [2], 7.7 z-score; in test [3] it was 7.63 z-score; in test [4], 3.94 z-score; in test [5], 9.65 z-score; in test [6], 7.6 z-score. Besides, the binding signal in test [7] stood at 6.97 z-score.

As for “CCGATTAACATCAGGGAAAATACTGATGTTAATCGGGTCTTGATTCGCTTGACGCTGCTG”, the binding signal in test [1] was 3.76 z-score; in test [2], 6.09 z-score; in test [3], 6.82 z-score; in test [4] it was 4.49 z-score; in test [5] it was 4.93 z-score; in test [6], 5.71 z-score. The sequence also came in with a binding signal in test [7] of 4.76 z-score.

In the case of “CCGATTAACATCAAGGGGATCCCTGATGTTAATCGGGTCTTGATTCGCTTGACGCTGCTG”, the binding signal was 9.22 z-score in test [1]; 6.41 z-score in test [2]; 7.34 z-score in test [3]; 3.82 z-score in test [4]; 10.3 z-score in test [5]; 6.69 z-score in test [6]. Besides, the binding signal in test [7] is 5.5 z-score.

“CCGATTAACATCAACGATTCCCCTGATGTTAATCGGGTCTTGATTCGCTTGACGCTGCTG”: the binding signal in test [1] came out at 5.94 z-score; in test [2], 6.55 z-score; in test [3], 8.86 z-score; in test [4] it was 6.02 z-score; in test [5], 3.74 z-score; in test [6], 4.38 z-score. The same sequence registered a binding signal in test [7] of 5.62 z-score.

For “CCGATTAACATCAGGGAATTTTATGATGTTAATCGGGTCTTGATTCGCTTGACGCTGCTG”, the binding signal in test [1] amounted to 6.12 z-score; in test [2], 9.33 z-score; in test [3], 8.44 z-score; in test [4], 4.82 z-score; in test [5], 6.83 z-score; in test [6], 8.16 z-score. In test [7], this sequence yielded a binding signal of 6.55 z-score.

“CCGATTAACATCAGAGACTTCCCTGATGTTAATCGGGTCTTGATTCGCTTGACGCTGCTG”: the binding signal amounted to 1.92 z-score in test [1]; 2.44 z-score in test [2]; 2.19 z-score in test [3]; 1.11 z-score in test [4]; 1.95 z-score in test [5]; 3.32 z-score in test [6]. In test [7], this sequence returned a binding signal of 1.57 z-score.
